A selection: hits, their analogues and other compounds. The true share with any hit is near 7.9%.
HCV inhibitor = inhibitors of hepatitis C virus infection; Huh7.5.1 HCVcc-Cre infection, luciferase reporter, 44 h; Potency, µM (titrated, usually from 41.8 µM), without a hit: at the highest dose activity change, negative = inhibition, hits mostly inhibitors; 340,000 compounds, 3.4% hits; active means well fitted inhibition curve with a large enough effect; inconclusive means small, poorly fitted or top-dose-only effect, or another doubt; inactive means no such curve, though single readings can be large or run the other way; further: potency means the concentration at half of the fitted maximal effect
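Cells seeded at 1,000/well and cultured 4 h, then compounds added followed by HCVcc-Cre virus (~0.5 moi). After 44 h further culture, luciferase substrate was added, plates held 15 min at room temperature, and luminescence read for 15 sec.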
Marburg entry inh = inhibitors of Marburg virus binding or cell entry; Marburg virus pseudotyped entry inhibition, cell reporter; Potency, µM (titrated, usually from 37.8 µM), for inactives: top-dose activity change, negative = inhibition, most hits filed as inhibitors; 300,000 compounds, 1.8% hits; calls by dose curve; tested in HEK293 cells; further: potency means the concentration at half of the fitted maximal effect
HCMV antiviral = human cytomegalovirus inhibition; HFF cells, HCMV-luciferase reporter, 72 h; hits give low values; activity change, negative = inhibition, % at 57.5 µM; 410,000 compounds, 4.5% hits; AID 1259415; in the data active means activity change below about -60%; inconclusive means no clear call, values can overlap the other calls; inactive means above about -39%
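Steps: HFFs plated, 16 h 37C; compounds added; HCMV-luciferase added to MOI 1 PFU/cell; 72 h 37C; OneGlo reagent, 5 min room temperature; luminescence read, normalized to controls.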
FMDV inh = antivirals against foot and mouth disease virus; FMDV antiviral cell-based qHTS; Potency, µM (series often up to 57.9 µM), for the others: at the highest dose activity change, negative = inhibition, hits mostly inhibitors; 410,000 compounds, 1.2% hits; AID 1159524; calls by dose curve; tested in HEK293T cells; further: read-out not given here; potency means the concentration at half of the fitted maximal effect; nearly all actives have a fitted effect of over 45% in size
LASV entry inh = blocks Lassa virus binding to or entry into cells. Lassa virus pseudotype entry inhibition, cell reporter. 300,000 compounds, 1.2% hits. AID 540256. Potency, µM (titrated, usually from 37.9 µM), for inactives: at the top dose activity change, negative = inhibition, actives largely listed as inhibitors; calls by dose curve; tested in HEK293 cells; further: potency means the concentration at half of the fitted maximal effect; nearly all actives have a fitted effect of over 50% in size
* hit, by the source's call; ? = inconclusive; · = no result shown; ! = a repeat was not active; [ ] = another dose, or the depositor's remark. On the % scale 0 is the no-effect control and ±100 the full control effect.

SMILES	HCV inhibitor	Marburg entry inh	HCMV antiviral	FMDV inh	LASV entry inh
O=C(CN1CCCCC1)Nc1ccc(C(F)(F)F)cc1Cl	6%	?	-70*	7%	9%
COc1cc(-c2ccc3sc(-c4ccsc4)c(C#CCO)c3c2)cc(OC)c1OC	3.2µM*	·	-23	-27%	·
S=C(NCc1cccnc1)Nc1ccc(Oc2ccc(Cl)cc2)cc1	?	?	-61*	0%	-5%
Cc1ccc(CNc2ncnc3sc(C(=O)N4CCC[C@H]4C(N)=O)c(C)c23)o1	·	·	·	-13%	·
CNC(=S)NNc1nc(-c2ccccc2)c2cc(Cl)ccc2n1	-7%	?	-72*	-10%	-26%[46.1 µM]
Nc1c(C(=O)Nc2ccc(Br)cc2)sc2nc(-c3ccco3)ccc12	?	-16%	-60*	?	?
CCCCN(C(=O)c1ccc2c(c1)NC(=O)CS2)c1ccccc1	?	·	-100*	-19%	·
COc1ccc(-n2c(/C=C3\C(=O)N(C)c4ccccc43)nc3ccccc3c2=O)cc1	-14%	-12%[14.2 µM]	-19	?	?
CCOCCCn1c(SCC(=O)Nc2oc(C)c3c(C)n[nH]c(=O)c23)nc2ccccc2c1=O	8%	2%[46.1 µM]	-11	-11%	-3%
CCCN1CCN(CCCNC(=O)Cn2c(-c3cccs3)cc3ccccc32)CC1	·	·	?	-11%	-22%[46.1 µM]
Cc1c(C(=O)N2CCCC(C)C2)sc2ncnc(NCCN3CCCCC3)c12 (centres undefined)	·	·	·	1%	·
COc1cc(OC)c(OC)cc1CN1CCc2nc(N3CCN(c4ncccn4)CC3)ncc2C1	·	·	-71*	?	-8%[46.1 µM]
O=C1C2C3C=CC(C3)C2C(=O)N1c1cccc(-c2nc3ccccc3o2)c1 (centres undefined)	5%	-2%	40	-10%	16%
O=C(/C(=C/c1ccccc1)n1cncn1)c1ccc(Cl)cc1Cl	18%	-5%	27	-21%	14%
Cn1ccsc1=NC(=O)c1ccccc1F	9%	?	-17	44%	-2%
COc1ccccc1NC(=S)NCC1CCCCC1	?	-20%	-66*	57%	3%
COc1cccc(-c2ccc(NC(=O)C3CCCN(CCCn4cccn4)C3)cc2)c1 (centres undefined)	?	?	-29	35µM*	?
CC1CCN(c2ccc(-c3cccc(NS(=O)(=O)c4cccs4)c3)nn2)CC1	·	·	81	?	-2%[46.1 µM]
CCOc1ccc(/C=C/C(=O)Nc2cccc(C(C)=O)c2)cc1	13µM*	-25%	39	-23%	0%
COc1ccc(CSCC(=O)N/N=C/c2ccccc2O)cc1	8.9µM*	?	-14	10%	?
COC(=O)c1[nH]c2c(c1C)C(=O)CC(c1cc(OC)ccc1OC)C2 (centres undefined)	?	·	-10	-17%	·
O=C(COc1ccc(F)cc1)Nc1ccc(S(=O)(=O)N(Cc2ccccc2)c2ccccc2)cc1	·	?	-6	-12%	?
O=C(O)c1ccccc1Nc1ccccc1	5µM*	?	-5	-11%	8%
Cc1ccccc1Cn1c(=O)n(Cc2ccc3c(c2)OCO3)c(=O)c2oc3ccccc3c21	·	·	?	10%	8%[46.1 µM]
CCOc1ccc(NC(=O)CC2C(=O)N(c3ccc(OC)cc3)C(=O)N2CCc2cccs2)cc1 (centres undefined)	-21%	?	-27	5%	7.3µM*
SMILES	HCV inhibitor	Marburg entry inh	HCMV antiviral	FMDV inh	LASV entry inh
CCN1CCN(Cc2ccc(NC(=O)c3ccc(C)c(NC(=O)N4CCNC4=O)c3)cc2C(F)(F)F)CC1	?	·	-94*!	-21%	·
CC(=NNc1nc2ccccc2s1)c1ncccn1	?	?	-97*	-16%	1µM*
COc1ccc(OC)c(NC(=O)c2cc3cc4ccc(C)cc4nc3s2)c1	·	9%[46.1 µM]	-15	-7%	16%[46.1 µM]
CN(Cc1nccs1)C(=O)c1cc(COc2cccc3cnccc23)on1	6.3µM*	·	-75*	?	·
O=C(CSc1nc2ncc(Br)cc2[nH]1)c1cccc([N+](=O)[O-])c1	-26%	-24%	-2	8%	-17%
Cc1cc(S(=O)(=O)N2CC(=O)N(CCc3ccccc3)C(=O)C2)ccc1F	6%	3%	-89*	9%	-3%
Cc1cc(Cl)ccc1NC(=S)NCC(C)C	-5%	?	-73*	23%	0%
CC(C)N1CCc2c(sc(NC(=O)C3CCCCC3)c2C(N)=O)C1	?	·	-79*	?	·
CC(C)CNc1nnnc2c1sc1nc(N3CCOCC3)c3c(c12)CC(C)(C)SC3	10µM*	?	?	?	14µM*
O=c1c2ccccc2c(C=Nc2cccc(O)c2)c(O)n1-c1ccc2c(c1)OCO2	-23%	-13%	-86*	-33%	-17%
CCOC(=O)C1=CN(CCc2cn(Cc3ccccc3)nn2)C(=O)NC1c1ccccc1 (centres undefined)	·	-8%[14.2 µM]	·	·	·
CC(C)c1ccc(OCc2nc(-c3ccccn3)no2)c(Br)c1	13µM*	?	118	-13%	?
O=C(c1ccc2c(c1)N(Cc1cccc(Cl)c1)C(=O)c1ccccc1S2(=O)=O)N1CCCC1	·	·	?	-1%	-21%[46.1 µM]
COc1cc(-c2nc3oc4ccccc4c(=O)c3c(=O)n2Cc2ccco2)cc(OC)c1OC	-16%	7.9µM*	-11	0%	6.3µM*
CCOC(=O)N1CCC(NS(=O)(=O)c2cc(Br)cc3c2N(C(=O)CC)CC3)CC1	-27%	?	-105*	-12%	?
Cc1ccc(NC(=O)CN2C(=O)COc3ccc(S(=O)(=O)N4CCCCCC4)cc32)cc1Cl	·	·	-84*	-19%	?
O=C(CC(C(=O)O)C1CCCO1)NCc1ccccc1 (centres undefined)	5%	16%	-101*	-9%	-1%
CN(C)CC(=O)N1[C@@H]2c3ccc(C4=CCCCC4)c(=O)n3C[C@H]1[C@H](CO)[C@H]2C(=O)NCC1CC1	·	·	-16	·	·
Cc1ccccc1-c1noc(-c2ccc(N3CCN(C)CC3)c([N+](=O)[O-])c2)n1	·	22%[46.1 µM]	-75*	?	-2%[46.1 µM]
O=S1(=O)[C@H]2C[C@H](CO)O[C@@]2(CO)CN1Cc1ccc(-c2cccc(Cl)c2)cc1	?	2%	5	-34%	·
CC(CCN1CCc2nc(-c3ccccc3)c(-c3ccccc3)cc2C1)=NOC[C@@H](O)[C@H]1O[C@@H]2OC(C)(C)O[C@H]2[C@@H]1O	·	26%[14.2 µM]	·	·	·
CCOc1ccc(CCNc2ncnc3onc(-c4ccc(F)cc4)c23)cc1OCC	·	·	-30	?	?
O=C(N=Nc1c(O)[nH]c2ccc(Br)cc12)c1ccccc1-n1cccc1	18µM*	?	?	?	?
